Data published in article PMC7862700, “An all-to-all approach to the identification of sequence-specific readers for epigenetic DNA modifications on cytosine”.

What was measured:
Assay in all cases: DAPPL (digital affinity profiling via proximity ligation, sequencing); 10 mM Tris-HCl pH 7.5, 50 mM NaCl, 1 mM DTT, 4% glycerol, room temperature, 30 min; GST-TFs on glutathione beads, 16-mer random dsDNA library, 0.1% formaldehyde crosslink after washing; high values mean tight binding
Settings in all cases: protein: recombinant; tags: N-terminal GST; dsDNA, one strand shown
FLI1 = molecular target: T1, FLI1 (Homo sapiens, UniProt Q01543 1-452)
T1 sequence: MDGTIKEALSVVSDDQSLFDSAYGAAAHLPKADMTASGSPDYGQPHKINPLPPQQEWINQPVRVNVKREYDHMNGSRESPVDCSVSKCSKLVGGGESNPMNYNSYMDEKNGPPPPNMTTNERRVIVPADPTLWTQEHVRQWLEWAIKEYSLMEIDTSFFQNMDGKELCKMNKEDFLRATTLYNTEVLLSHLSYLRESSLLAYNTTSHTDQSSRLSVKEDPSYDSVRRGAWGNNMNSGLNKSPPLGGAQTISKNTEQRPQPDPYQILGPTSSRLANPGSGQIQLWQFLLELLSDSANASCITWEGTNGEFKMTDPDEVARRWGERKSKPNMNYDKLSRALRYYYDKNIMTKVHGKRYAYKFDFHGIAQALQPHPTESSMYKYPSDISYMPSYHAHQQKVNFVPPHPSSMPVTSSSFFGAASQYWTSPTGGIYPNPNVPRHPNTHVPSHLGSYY
How it was run: (§1)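 Binding signal is defined as a hexamer's read frequency for one factor over its frequency for the tag-only sample. To obtain reads, GST-fused human transcription factors were expressed in yeast, captured on glutathione beads, barcoded with DNA and pooled with that sample. Pools met 200 nmole of a 16-mer random double-stranded DNA library in Tris/NaCl/DTT/glycerol buffer for 30 min at room temperature before washing, 0.1% formaldehyde crosslinking, proximity ligation (BsaI/T4 ligase, 1 h, 37 °C), PCR and Illumina NextSeq500 sequencing.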

SPI1 = SPI1 (Homo sapiens, UniProt P17947 1-270)
How it was run: as §1

CRX = CRX (Homo sapiens, UniProt O43186 1-299)
How it was run: as §1

ETV2 = molecular target: T2, ETV2 (Homo sapiens, UniProt O00321 1-342)
T2 sequence: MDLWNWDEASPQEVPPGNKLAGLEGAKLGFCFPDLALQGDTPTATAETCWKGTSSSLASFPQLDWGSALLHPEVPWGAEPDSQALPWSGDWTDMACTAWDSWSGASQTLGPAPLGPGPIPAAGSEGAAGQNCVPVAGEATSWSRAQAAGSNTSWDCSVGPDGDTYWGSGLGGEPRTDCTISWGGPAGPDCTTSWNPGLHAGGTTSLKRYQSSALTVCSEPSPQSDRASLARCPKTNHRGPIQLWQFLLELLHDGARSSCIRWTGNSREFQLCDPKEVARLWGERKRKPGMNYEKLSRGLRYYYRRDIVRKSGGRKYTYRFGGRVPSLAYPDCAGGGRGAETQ
How it was run: as §1

ELF5 = molecular target: T3, ELF5 (Homo sapiens, UniProt Q9UKW6-2 1-255)
T3 sequence: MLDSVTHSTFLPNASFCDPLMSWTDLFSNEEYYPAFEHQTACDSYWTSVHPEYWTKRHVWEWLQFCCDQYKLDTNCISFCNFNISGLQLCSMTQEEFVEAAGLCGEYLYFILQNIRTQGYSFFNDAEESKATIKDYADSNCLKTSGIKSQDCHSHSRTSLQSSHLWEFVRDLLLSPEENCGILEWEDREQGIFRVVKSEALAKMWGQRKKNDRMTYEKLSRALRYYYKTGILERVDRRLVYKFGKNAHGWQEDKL
How it was run: as §1

Chain of CRX (O43186 whole entry): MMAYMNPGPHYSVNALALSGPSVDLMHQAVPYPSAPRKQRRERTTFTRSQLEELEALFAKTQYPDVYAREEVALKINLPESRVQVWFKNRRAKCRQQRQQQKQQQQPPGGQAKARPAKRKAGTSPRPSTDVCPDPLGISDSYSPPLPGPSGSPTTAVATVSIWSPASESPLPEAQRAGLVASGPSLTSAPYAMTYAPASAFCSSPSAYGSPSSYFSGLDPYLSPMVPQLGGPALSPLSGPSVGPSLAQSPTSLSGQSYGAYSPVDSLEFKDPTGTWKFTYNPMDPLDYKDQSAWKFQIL

Row | Sequence | binding signal (FLI1) | binding signal (SPI1) | binding signal (CRX) | binding signal (ETV2) | binding signal (ELF5)
1 | TGGGCA | 1.05 fold enrichment (6-mer frequency, TF over GST control) | 1.08 fold enrichment (6-mer frequency, TF over GST control) |  |  | 
2 | CAGCCT | 1.14 fold enrichment (6-mer frequency, TF over GST control) | 1.03 fold enrichment (6-mer frequency, TF over GST control) | 1.06 fold enrichment (6-mer frequency, TF over GST control) |  | 
3 | CCCAAG | 1.09 fold enrichment (6-mer frequency, TF over GST control) | 1.03 fold enrichment (6-mer frequency, TF over GST control) |  |  | 
4 | TCAGTT | 1.02 fold enrichment (6-mer frequency, TF over GST control) |  |  | 1.05 fold enrichment (6-mer frequency, TF over GST control) | 
5 | TCGTCC | 1.1 fold enrichment (6-mer frequency, TF over GST control) | 1.03 fold enrichment (6-mer frequency, TF over GST control) |  |  | 1.02 fold enrichment (6-mer frequency, TF over GST control)
6 | TCACCG | 1.06 fold enrichment (6-mer frequency, TF over GST control) | 1.06 fold enrichment (6-mer frequency, TF over GST control) |  |  | 1.01 fold enrichment (6-mer frequency, TF over GST control)
7 | CGTTTG | 1.05 fold enrichment (6-mer frequency, TF over GST control) |  |  | 1.16 fold enrichment (6-mer frequency, TF over GST control) | 1.1 fold enrichment (6-mer frequency, TF over GST control)
8 | CAGCAT | 1.04 fold enrichment (6-mer frequency, TF over GST control) |  |  |  | 
9 | CGCGTT | 1.1 fold enrichment (6-mer frequency, TF over GST control) |  |  | 1.16 fold enrichment (6-mer frequency, TF over GST control) | 1.02 fold enrichment (6-mer frequency, TF over GST control)
10 | CGTTGT | 1.15 fold enrichment (6-mer frequency, TF over GST control) |  |  | 1.13 fold enrichment (6-mer frequency, TF over GST control) | 1.07 fold enrichment (6-mer frequency, TF over GST control)
11 | ATAGCC | 1.03 fold enrichment (6-mer frequency, TF over GST control) |  | 1.02 fold enrichment (6-mer frequency, TF over GST control) | 1 fold enrichment (6-mer frequency, TF over GST control) | 
12 | TGCAAG | 1.09 fold enrichment (6-mer frequency, TF over GST control) | 1 fold enrichment (6-mer frequency, TF over GST control) |  |  | 1.05 fold enrichment (6-mer frequency, TF over GST control)
13 | CACCGG | 1.11 fold enrichment (6-mer frequency, TF over GST control) | 1.08 fold enrichment (6-mer frequency, TF over GST control) |  |  | 1.03 fold enrichment (6-mer frequency, TF over GST control)
14 | CCGCAG | 1.12 fold enrichment (6-mer frequency, TF over GST control) | 1.11 fold enrichment (6-mer frequency, TF over GST control) |  | 1.22 fold enrichment (6-mer frequency, TF over GST control) | 1.04 fold enrichment (6-mer frequency, TF over GST control)
15 | GGTGGT | 1.05 fold enrichment (6-mer frequency, TF over GST control) |  |  |  | 
16 | CCCGTC | 1.12 fold enrichment (6-mer frequency, TF over GST control) | 1.11 fold enrichment (6-mer frequency, TF over GST control) |  | 1.32 fold enrichment (6-mer frequency, TF over GST control) | 1.12 fold enrichment (6-mer frequency, TF over GST control)
17 | GCACAC | 1.02 fold enrichment (6-mer frequency, TF over GST control) |  |  | 1.01 fold enrichment (6-mer frequency, TF over GST control) | 

Row | Sequence | binding signal (FLI1) | binding signal (SPI1) | binding signal (CRX) | binding signal (ETV2) | binding signal (ELF5)
18 | CCAAGC | 1.01 fold enrichment (6-mer frequency, TF over GST control) |  |  | 1.02 fold enrichment (6-mer frequency, TF over GST control) | 
19 | GGTACA | 1.03 fold enrichment (6-mer frequency, TF over GST control) |  |  |  | 1 fold enrichment (6-mer frequency, TF over GST control)
20 | ACGCCG | 1.15 fold enrichment (6-mer frequency, TF over GST control) | 1.09 fold enrichment (6-mer frequency, TF over GST control) |  | 1.07 fold enrichment (6-mer frequency, TF over GST control) | 
21 | GGCTAC | 1.17 fold enrichment (6-mer frequency, TF over GST control) |  |  |  | 1.16 fold enrichment (6-mer frequency, TF over GST control)
22 | ACGCGG | 1.04 fold enrichment (6-mer frequency, TF over GST control) | 1.02 fold enrichment (6-mer frequency, TF over GST control) |  | 1.18 fold enrichment (6-mer frequency, TF over GST control) | 1.07 fold enrichment (6-mer frequency, TF over GST control)
23 | GCAAAC | 1.04 fold enrichment (6-mer frequency, TF over GST control) | 1.07 fold enrichment (6-mer frequency, TF over GST control) |  |  | 
24 | CGCCGG | 1.01 fold enrichment (6-mer frequency, TF over GST control) |  |  | 1.06 fold enrichment (6-mer frequency, TF over GST control) | 1.02 fold enrichment (6-mer frequency, TF over GST control)
25 | TGCGCC | 1.17 fold enrichment (6-mer frequency, TF over GST control) | 1.22 fold enrichment (6-mer frequency, TF over GST control) |  | 1.18 fold enrichment (6-mer frequency, TF over GST control) | 1.11 fold enrichment (6-mer frequency, TF over GST control)
26 | AGCGCT | 1.1 fold enrichment (6-mer frequency, TF over GST control) |  | 1.01 fold enrichment (6-mer frequency, TF over GST control) |  | 1 fold enrichment (6-mer frequency, TF over GST control)
27 | TGGCTG | 1.11 fold enrichment (6-mer frequency, TF over GST control) | 1.02 fold enrichment (6-mer frequency, TF over GST control) |  | 1.26 fold enrichment (6-mer frequency, TF over GST control) | 1.01 fold enrichment (6-mer frequency, TF over GST control)
28 | CGTCCA | 1.13 fold enrichment (6-mer frequency, TF over GST control) | 1.03 fold enrichment (6-mer frequency, TF over GST control) |  |  | 
29 | GTAACC | 1.04 fold enrichment (6-mer frequency, TF over GST control) | 1.01 fold enrichment (6-mer frequency, TF over GST control) |  | 1.06 fold enrichment (6-mer frequency, TF over GST control) | 1.07 fold enrichment (6-mer frequency, TF over GST control)
30 | GGTCAC | 1.08 fold enrichment (6-mer frequency, TF over GST control) |  |  | 1.15 fold enrichment (6-mer frequency, TF over GST control) | 
31 | ACGGTA | 1.02 fold enrichment (6-mer frequency, TF over GST control) |  |  | 1.03 fold enrichment (6-mer frequency, TF over GST control) | 1.05 fold enrichment (6-mer frequency, TF over GST control)
32 | AACCGC | 1.15 fold enrichment (6-mer frequency, TF over GST control) | 1.04 fold enrichment (6-mer frequency, TF over GST control) | 1.02 fold enrichment (6-mer frequency, TF over GST control) | 1.12 fold enrichment (6-mer frequency, TF over GST control) | 1 fold enrichment (6-mer frequency, TF over GST control)
33 | AGGACC | 1.13 fold enrichment (6-mer frequency, TF over GST control) |  |  | 1.18 fold enrichment (6-mer frequency, TF over GST control) | 1.1 fold enrichment (6-mer frequency, TF over GST control)
34 | TCAAGC | 1.03 fold enrichment (6-mer frequency, TF over GST control) |  | 1.06 fold enrichment (6-mer frequency, TF over GST control) | 1.09 fold enrichment (6-mer frequency, TF over GST control) | 
